Bioassay records (PubChem BioAssay)
An excerpt weighted towards active compounds, which were near 5.9% of everything screened.
S2 tox: viability counter-screen for ATXN expression inhibitors. S2 cells (HEK-293 line with an ATXN2-luciferase reporter) viability, CellTiter-Fluor protease fluorescence, 24 h. Potency, µM (top dose mostly 56.7 µM), most hits filed as cytotoxic. hit rate 0.49% among 400,000. AID 651635; also: nearly all actives have a fitted effect of over 40% in size
KB-V1 MDR tox: KB-V1 MDR subline cytotoxicity; hit rate 3.4% among 400,000; Potency, µM (doses to about 46.1 µM), most hits filed as cytotoxic; KB-V1 MDR cells viability, CellTiter-Glo, 72 h; AID 1347076; also: % is scaled to controls: 0 for no effect and ±100 for the full control effect; nearly all actives have a fitted effect of over 60% in size
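Cytotoxicity toward P-gp-expressing KB-V1 cells was determined as loss of CellTiter-Glo luminescence after 72 h at 37 degrees C. Compounds were tested in quantitative HTS format across a concentration range, with curves fitted to normalized data.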
ATXN2 expr inh: reduces ATXN2 reporter expression in HEK-293 cells; AID 1745845; Potency, µM (titrated, usually from 57 µM), without a hit: top-dose activity change, negative = inhibition, actives largely listed as inhibitors; HEK-293 ATXN2-luciferase reporter, luminescence, 24 h; hit rate 0.72% among 360,000; also: % is scaled to controls: 0 for no effect and ±100 for the full control effect; nearly all actives have a fitted effect of over 55% in size
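ATXN2-luciferase reporter cells (luciferase flanked by upstream and downstream ATXN2 gene portions) were treated 24 h at 37 °C with compounds at up to 57 uM. SteadyGlo luminescence gave expression; GF-AFC fluorescence gave viability.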
HepG2 tox: kills HepG2 cells in TGF-b inhibitor counter-screen | HepG2 CAGA-GFP viability, ATP luminescence, 18 h | hit rate 0.76% among 410,000 | AID 588856 | Potency, µM (top dose mostly 46.1 µM), for inactives: top-dose activity change, negative = cytotoxicity, usual class: cytotoxic
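HepG2 CAGA-GFP cells (1000/well, DMEM with 1% FBS) received compound, then TGF-beta at 500 pg/mL final, and were incubated 18 hours at 37 degrees C. Viability was read by CellTiter-Glo luminescence. Media-only wells were set as complete cell-killing and DMSO as no toxicity.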
TGFb inhibitor: TGF-b pathway inhibition. HepG2 CAGA-GFP TGF-b/SMAD3 reporter, GFP fluorescence, 18 h; TGF-beta stimulated, 500 pg/mL final. Potency, µM (doses to about 46.1 µM), for the others: at the top dose activity, negative = inhibition, hits mostly inhibitors. hit rate 1.2% among 410,000; also: % is scaled to controls: 0 for no effect and ±100 for the full control effect; nearly all actives have a fitted effect of over 65% in size
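Inhibition of TGF-beta-driven CAGA-GFP reporter expression in HEPG2 cells is measured by cellular GFP fluorescence after 18 h stimulation with 500 pg/mL recombinant TGF-beta in 1% FBS medium at 37 degrees C.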
KB-3-1 cytotox: KB-3-1 parental cell cytotoxicity | hit rate 1.4% among 400,000 | AID 1347075 | KB-3-1 viability, CellTiter-Glo ATP luminescence, 72 h | Potency, µM (top dose mostly 46.1 µM), usual class: cytotoxic; also: % is scaled to controls: 0 for no effect and ±100 for the full control effect; nearly all actives have a fitted effect of over 60% in size
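Using CellTiter-Glo luminescence, growth of non-resistant KB-3-1 adenocarcinoma cells is assessed 72 h after pin-tool compound addition at 37 °C. Normalized responses across the concentration series yield fitted curves.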
Active calls of the source: *; i = inactive; u = inconclusive; x = no result shown; [ ] = another dose, or the depositor's remark. Calls follow the shape of the dose curve; as a rule, active = well fitted curve in the direction sought with a large enough effect; inconclusive = small, poorly fitted or top-dose-only effect, or another doubt; inactive = no such curve, though single readings can be large; an effect the other way counts as inactive or inconclusive. Potency is read from the fitted curve at half-maximal effect.

SMILES	S2 tox	KB-V1 MDR tox	ATXN2 expr inh	HepG2 tox	TGFb inhibitor	KB-3-1 cytotox
CCOc1ccc(-n2c(-c3ccc(Br)cc3)c[n+]3c2CCCCC3)cc1	u	i	u	5%	-20%	u
COc1cccc(N2CC(NC(=O)c3cc(Cl)ccc3OC)CC2=O)c1 (stereo not given)	x	x	x	-16%	-1%	x
COc1ccc(N=Nc2c(C)[nH][nH]c2=O)cc1	i	23µM*	6%[11.3 µM]	-6%	0%	u
CCNC(=S)Nc1cccc(S(=O)(=O)NC2=NCCC2)c1	i	i	x	-21%	29%	i
CN(C)CCNC(=O)c1cccc(-c2cccc3nncn23)c1	i	i	5%	-23%	-9%	i
Cn1c(=O)n(-c2ccc3c(c2)OCO3)c2nc(-c3ccc(Cl)cc3)nc(C(N)=O)c21	i	i	4%	-16%	u	i
CN(C)CCCN(Cc1ccccc1)C(=S)Nc1ccc(OC(F)F)cc1	i	u	-12%	-34%	u	i
Cc1ccc(SCC(=O)Nc2ccccc2N2CCOCC2)cc1	i	i	x	-2%	1%	i
S=C(Nc1ccccc1)Nc1nc2ccccc2n1CCOc1ccc(Cl)cc1	i	i	u	-58%	14µM*	i
COC(=O)Nc1ccc(S(=O)(=O)N2CCCc3ccccc32)cc1	u	1.2µM*	-10%	-21%	-23%	1.5µM*
Clc1ccc(SCc2cc(N3CCOCC3)nc(-c3ccccn3)n2)cc1	u	u	6.3µM*	-42%	u	u
COc1ccc(CC(N)c2csc(NC(=O)c3cc(C(C)(C)C)nn3Cc3ccccc3)n2)cc1 (stereo not given)	i	u	u	11µM*	u	u
Cc1nnc(N2CCOCC2)c2nn(-c3cccc(Cl)c3)c(C)c12	i	3.7µM*	-15%	-9%	-4%	i
COc1ccccc1-c1ccc(C(=O)NCCN2CCOCC2)c(N2CCN(c3ccccc3F)CC2)n1	i	x	x	x	x	x
COCCNC(=O)c1onc(CSc2cccc(OC)c2)c1C(=O)NCCOC	i	i	-2%	1µM*	-6%	i
Cc1c(CN(C)C(=O)c2cc(-c3ccccc3)nc3ccc(Br)cc23)cnn1C	u	i	22µM*	-29%	-26%	i
Cc1ccc2cccnc2c1NC(=S)NC(=O)c1ccccc1	i	15µM*	1%	5%	-31%	i
O=C(Cn1nc(-c2ccc(Cl)cc2)c2ccccc2c1=O)Nc1cccc(C(F)(F)F)c1	u	i	-30%	-31%	11µM*	i
CCN(CC)c1ccc2cc(C(C)=O)c(=O)oc2c1	i	i	14%	-14%	11%	i
O=S(=O)(c1ccc2c(c1)CCCC2)N1CCN(c2nc(-c3cccs3)nc3ccccc23)CC1	x	i	x	-2%	28%	u
COc1ccc(-c2onc(C)c2C)cc1S(=O)(=O)Nc1ccc(OC(F)(F)F)cc1	x	x	x	-86%	u	x
Cc1nc(NS(=O)(=O)c2ccc(Cl)s2)c2c3c(sc2n1)CCCC3	i	12µM*	x	-20%	u	u
O=C(CN1CCC(NC(=O)c2cccc(F)c2)CC1)NCc1ccccc1F	u	18µM*	-2%	-18%	-11%	i
